In PubChem BioAssay AID651644 (National Center for Advancing Translational Sciences (NCATS), 2012):
The campaign covered roughly 360,000 compounds. About 750 (0.21%) were called active. Another 2% or so got no clear call; they are omitted. The call rests on the fitted dose curve; in most records, active means well fitted falling curve with a large enough effect; inconclusive means small, poorly fitted or top-dose-only effect; inactive means no such curve, though single readings can be large or run the other way. Many of the other results were omitted from the sample, so actives are more common in it than they were.

Assay: qHTS Assay for Inhibitors of the HIV-1 protein Vpr; further: nearly all actives have a fitted effect of over 50% in size
Details: S. pombe RE007 Vpr strain, BacTiter-Glo ATP luminescence, 24 h; series mostly up to 92.2 µM; activity change, negative = less growth: at the top concentration
Excerpt: Human immunodeficiency virus type 1 (HIV-1), the causative agent of AIDS, contains a protein called viral protein R (Vpr) that plays an important role in the viral life cycle and the pathogenesis of HIV-1.
These Vpr specific activities include cytoplasmic-nuclear shuttling, induction of cell cycle G2 arrest and cell killing. The cytoplasmic-nuclear shuttling is believed to participate in nuclear transport of the proviral integration complex (PIC). The cell cycle G2 arrest induced by Vpr is thought to suppress human immune functions by preventing T cell clonal expansion and to provide an optimized cellular environment for maximal levels of viral replication. In addition, Vpr induces apoptosis, which may contribute to the depletion of CD4 T cells in HIV-infected patients. Since the Vpr-specific activities have been linked to such clinical manifestation of AIDS as activation of viral replication, suppression of host immune responses and depletion of CD4+ T-lymphocytes, identification of new molecular probes that can inhibit the Vpr activities could potentially provide a new approach to reduce Vpr-mediated detrimental effects in HIV-infected patients, and thus prolong patient's lives. Currently, there are no anti-Vpr drugs.
A fission yeast (Schizosaccharomyces pombe) model system for the Vpr studies has been developed which measures HIV-1 Vpr-induced cell death. This assay will be used for to screen the NIH Molecular Libraries Small Molecule Repository (MLSMR) identify small molecule HIV-1 Vpr inhibitors.
NIH Chemical Genomics Center [NCGC]
NIH Molecular Libraries Probe Centers Network [MLPCN]
Assay Submitter (PI): Richard Zhao, University of Maryland
The fission yeast RE007 strain was used, which carries a single integrated copy of HIV-1 vpr gene in the yeast chromosome. The starting culture was frozen stock 100ul of yeast RE007 in 150ml of *PMG+AL medium, Incubation in 30 degree plus 99% humidity for 18 hours. Next day dispensed 2.5ul of PMG+AL medium in each well to 1536 well white solid plate, then 23nL compound were delivered to each well using a pin tool. Check OD for overnight culture and add cell density at 0.01 for each well, incubation in 30 degree plus 99% humidity for 24 hours. After add 5 ul of *BacTiter/Glo detect reagent to each well at room temperature for 5 minutes then to red out results with Viewlux CCD camera.
On the % scale 0 is the no-effect control and ±100 the full control effect.

SMILES	Potency	activity change, negative = less growth
CC(NC(=O)Nc1cccc([N+](=O)[O-])c1)c1ccc2c(c1)OCO2 (configuration not stated)		10.8% (inactive)
O=C(C(=O)N1CCN(c2ccccc2)CC1)c1ccc2c(c1)OCO2		-7.63% (inactive)
FC(F)(F)C1CCCN(c2nsc3ccccc23)C1 (configuration not stated)	8.91 µM (active)	
Cc1cccc(NS(=O)(=O)c2ccc(-c3cnc(C4CC4)o3)cc2)c1		-3.01% (inactive)
CC[C@]1(C(=O)OC)[C@H]2C(=O)N(C)C(=O)[C@H]2[C@H]2CN(C)C(=NCc3ccccc3)N21		-7.99% (inactive)
COc1ccc(N2C(=O)CC(N3CCC(C(N)=O)CC3)C2=O)cc1 (configuration not stated)	25.1 µM (active)	
Cc1cccc(C)c1NC(=O)Nc1ccccc1-n1ccnc1		-10.5% (inactive)
O=C(O)COc1ccc(/C=N/O)cc1Br		3.56% (inactive)
O=C(CC1C(=O)NCCN1Cc1ccc(-c2ccccc2)cc1)NCc1ccncc1 (configuration not stated)		-9.23% (inactive)
CCOC(=O)c1sc(C)c2c1NC(C)(c1cccc3ccccc13)NC2=O (configuration not stated)		29.2% (inactive)
O=C(/C=C/c1ccc(Cl)cc1)Nc1ccc(Br)cn1		-16.9% (inactive)
COc1cccc(CN2CCNC(=O)C2CC(=O)N(C)CCc2ccccn2)c1 (configuration not stated)		-1.12% (inactive)
CC(C)CN(C(=O)CN1CCN(S(=O)(=O)c2ccccc2)CC1)c1c(N)n(CC(C)C)c(=O)[nH]c1=O		-0.551% (inactive)
CCn1cc(C(=O)N[C@@H](C)C(=O)NCCO)c(=O)c2cc3c(cc21)OCO3		8.19% (inactive)
Cc1cccc(C(=O)NCc2nnc(SC(C)C(=O)Nc3nnc(C)s3)n2C)c1 (configuration not stated)		31.2% (inactive)
COc1ccc(Br)cc1CNCCc1cccc(Cl)c1		-10.8% (inactive)
COC(=O)c1ccc(CNC(=O)c2ccc3oc(C(C)C)nc3c2)cc1		-1.64% (inactive)
CC1(C)C(c2cccs2)=[N+]([O-])C2(CCCCC2=O)N1O (configuration not stated)		2.59% (inactive)
CCc1nnc(NC(=O)CSCc2cc(=O)n3cc(C)sc3n2)s1		7.37% (inactive)
CC(C)NC(=O)CSc1ccccc1C(=O)NCc1ccc2c(c1)OCO2		-6.89% (inactive)
C=CS(=O)c1sc(Cl)c(N2CCOCC2)c1[N+](=O)[O-] (configuration not stated)	12.6 µM (active)	

SMILES	Potency	activity change, negative = less growth
CN(C)CCOC(=O)C(c1ccccc1)C1(O)CCCC1 (configuration not stated)		0% (inactive)
O=[N+]([O-])c1ccc(C=Nc2ccc(Cl)cc2Cl)s1	3.16 µM (active)	
CCOC(=O)C1=C(CC)Nc2ccccc2N=C1N		-6.54% (inactive)
Cc1nonc1C(=O)N/N=C/c1ccc(O)cc1	25.1 µM (active)	
O=C(Nc1cccc2ccccc12)c1[nH]c(-c2ccccc2)c2c1C(=O)N(C1CC1)C2=O		8.14% (inactive)
Cc1cc(C)c2c(n1)sc1c(=O)n(-c3ccccc3)c(=O)[nH]c12		-0.636% (inactive)
COc1ccc(-c2cc(C3CCN(c4ncccc4[N+](=O)[O-])CC3)[nH]n2)cc1		12% (inactive)
CC(NC(=O)COC(=O)C1CCN(S(=O)(=O)c2ccccc2C(F)(F)F)CC1)c1ccccc1 (configuration not stated)		-18.4% (inactive)
C[C@H](NC(=O)c1ccccc1Cl)C(=O)OCC(=O)N1CCN(c2ccccc2)CC1		-11.8% (inactive)
O=C(Nc1cccc2ccccc12)c1onc2c1CCCC2	14.1 µM (active)	
COc1ccc(C(=O)Nc2ccccc2C(=O)N/N=C/c2ccc(O)c(OC)c2)cc1	7.94 µM (active)	
CC1(C(=O)NS(=O)(=O)c2ccc3ccccc3c2)CCN1C(=O)C1(c2ccc(Cl)cc2)CCC1 (configuration not stated)		11.9% (inactive)
COc1cc(/C=N\NC(=O)c2nonc2N)c(OC)cc1Br		3.53% (inactive)
CC1CCc2c(sc3nc4n(c(=O)c23)CCS4)C1 (configuration not stated)	12.6 µM (active)	
O=C(NCc1nnnn1-c1ccc(Cl)cc1)c1ccc([N+](=O)[O-])o1		5.28% (inactive)
Cc1noc(C)c1S(=O)(=O)N(C)C[C@H]1Oc2ccc(NC(=O)C3CC3)cc2C(=O)N([C@H](C)CO)C[C@@H]1C		12.5% (inactive)
Cc1cccc(N2CCN(Cc3nc(C4CC4)no3)CC2)n1		-6.17% (inactive)
CN(O)C(=S)c1ccccc1	12.6 µM (active)	
Cc1cccc(C(=O)OCC(=O)NCC(C)C)c1O		4.4% (inactive)
Cc1nnsc1C(=O)Nc1cccc(Cl)c1C		-7.71% (inactive)
O=C(COC(=O)CCCNC(=O)c1ccc(Cl)cc1)Nc1cc(Cl)ccc1Cl		0.174% (inactive)

SMILES	Potency	activity change, negative = less growth
S=C(Cc1ccc(Cl)cc1)N1CCOCC1		-11.5% (inactive)
CN(C)S(=O)(=O)c1ccc2oc(SCC(=O)Nc3ccccc3F)nc2c1		20.8% (inactive)
Cc1cc(C)cc(NC(=O)Cn2cnc3c(nnn3Cc3ccc(F)cc3)c2=O)c1		18.1% (inactive)
O=C(Cn1cc(C(F)(F)F)ccc1=O)Nc1ccc2c(c1)OCCO2		1.56% (inactive)
O=C(O)CCCn1cc(NC(=O)COc2cccc(Cl)c2)cn1		11.7% (inactive)
Cc1ccccc1-n1nc(C)c2c1N=C1C(Cl)=CC(Cl)=CN1C2c1ccc(C(=O)O)cc1 (configuration not stated)		-12% (inactive)
Cc1cc(NC(=O)CSc2nccn2-c2ccc([N+](=O)[O-])cc2)no1		11.4% (inactive)
Cn1cnnc1SCC(=O)NNC(=O)COc1ccc(Br)cc1		7.44% (inactive)
C[C@H](CO)N1C[C@H](C)[C@@H](CN(C)Cc2ccc3c(c2)OCO3)OCc2cnnn2CCCC1=O		3.04% (inactive)
Cc1cccc(C(=O)N2CCCC(Nc3ccc(C(C)C)cc3)C2)n1 (configuration not stated)		-10.3% (inactive)
Cc1ccc(CN(Cc2cccnc2)C(=S)Nc2cc(Cl)ccc2C)cc1		-11% (inactive)
Cc1ccc2nc(SC(C)C(=O)NCc3ccco3)[nH]c2c1 (configuration not stated)		3.44% (inactive)
CCCn1cc(SCC(N)=O)c2ccccc21		-1.74% (inactive)
Nc1nonc1-n1nnc(C(=O)N/N=C/c2ccc(Cl)cc2)c1-c1ccc2c(c1)OCO2		6.44% (inactive)
O=C1C=CC(=O)N1c1ccc(N2CCCCC2)cc1	2.82 µM (active)	
CCOC(=O)c1ccc(N2C(=O)CC(N(C)Cc3ccccc3)C2=O)cc1 (configuration not stated)	12.6 µM (active)	
CC(Oc1ccc(F)cc1)C(=O)Nc1cc(S(=O)(=O)N2CCOCC2)ccc1N1CCN(C)CC1 (configuration not stated)		12.3% (inactive)
Cc1ccccc1OCC(=O)NCC(=O)OCC(=O)c1ccc2ccccc2c1		-1.1% (inactive)
COc1cccc(C(C(=O)NC2CCCC2)N(C(=O)c2ccco2)c2cccc(C(C)=O)c2)c1OC (configuration not stated)		-5.9% (inactive)
CCC1=C(OC(=O)N(CC)CC)N2C(=O)OC(=NCCc3c[nH]c4ccccc34)[C@]2(C)[C@H]2C1=CC[C@H]1C(=O)N(CC)C(=O)[C@H]12		5.02% (inactive)
